{"source": "PubChem BioAssay AID1259312", "about": "(Keith Lab, Institute of Cancer Science, University of …, 2017)", "note": "Hit rate of the full screen: of about 4,500 compounds, about 200 (4.4%) were called active.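 Rule for the calls: active = cell survival measured by absorbance rises more than 2.5-fold over infected cells without compound; inactive = the rest.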 Shown is part of a subset that was picked to be rich in actives."}
{"assay": "survival after telomere uncapping, modulators, primary screen, cell-based (AID 1259312);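 note: virus expresses mutant telomerase RNA that uncaps telomeres and kills cells; compound added 2 days after infection so exposure lasts 3 days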", "details": "HCT116 + Ad-hTR-mut, MTT, 5 d; at 10 µM, active compounds read high"}
{"smiles": "O=C1CC(c2cc3c(cc2Br)OCO3)c2ccc3ccccc3c2N1", "note": "(configuration not stated)", "fold change": "1.01 (inactive)"}
{"smiles": "O=c1[nH]c2ccc(N=Cc3ccc4c(c3)OCO4)cc2[nH]1", "fold change": "2.71 (active)"}
{"smiles": "O=C(Nc1sc2c(c1C(=O)Nc1ccc(Br)cc1)CCC2)c1cccs1", "fold change": "1.12 (inactive)"}
{"smiles": "N#CC1=C(N)C(C#N)=c2s/c(=C/c3c(F)cccc3Cl)c(=O)n2C1c1c(F)cccc1Cl", "note": "(configuration not stated)", "fold change": "2.98 (active)"}
{"smiles": "COc1ccc(-c2nc3sc(-c4ccc(OC)c(OC)c4)nc3s2)cc1OC", "fold change": "-4.78 (inactive)"}
{"smiles": "COc1ccc(S(=O)(=O)N(CCO)C2CCCCC2)cc1", "fold change": "1.31 (inactive)"}
{"smiles": "O=S(=O)(Nc1ccc(Cl)cn1)c1ccc(Br)cc1", "fold change": "-1.1 (inactive)"}
{"smiles": "C=CCn1c(-c2ccc(Cl)cc2Cl)n[nH]c1=S", "fold change": "1.34 (inactive)"}
{"smiles": "Cc1cccn2c(=O)c(C=O)c(Nc3cccc(Cl)c3)nc12", "fold change": "-1.44 (inactive)"}
{"smiles": "CS(=O)(=O)N1CCc2cc(S(=O)(=O)N3CCC(c4ccccc4)CC3)ccc21", "fold change": "1.49 (inactive)"}
{"smiles": "C=CCN(CC=C)C(=O)C1c2ccccc2Oc2ccccc21", "fold change": "-1.36 (inactive)"}
{"smiles": "O=C(COc1ccccc1)N=Nc1c(O)[nH]c2ccccc12", "fold change": "inactive"}
{"smiles": "CCn1c(-c2ccccc2)nn(CN2CCOCC2)c1=S", "fold change": "1.15 (inactive)"}
{"smiles": "c1ccc(-c2nonc2N=Nc2nonc2-c2ccccc2)cc1", "fold change": "-1.26 (inactive)"}
{"smiles": "CN1CC=C2[C@H](C1)[C@@H](c1ccccc1F)C(C#N)=C(N)C2(C#N)C#N", "fold change": "1.08 (inactive)"}
{"smiles": "N#CC1=C(N)n2c(s/c(=C\\c3ccc(Br)cc3)c2=O)=C(C#N)C1c1ccc(Br)cc1", "note": "(configuration not stated)", "fold change": "-1.13 (inactive)"}
{"smiles": "N#C/C(=C\\c1ccc2c(c1)OCO2)c1ccccn1", "fold change": "-2.23 (inactive)"}
{"smiles": "COc1ccc(OC)c(NS(=O)(=O)c2cc(Cl)ccc2Cl)c1", "fold change": "1.1 (inactive)"}
{"smiles": "CC1CCCN(c2nc3ccccn3c(=O)c2C=O)C1", "note": "(configuration not stated)", "fold change": "-1.15 (inactive)"}
{"smiles": "COC(=O)C1=C(N)C(C(=O)OC)=c2s/c(=C/c3cccnc3)c(=O)n2C1c1cccnc1", "note": "(configuration not stated)", "fold change": "1.8 (inactive)"}
{"smiles": "O=C1C=CC(=O)N1c1ccc(Cl)c(Cl)c1", "fold change": "-1.48 (inactive)"}
{"smiles": "Cc1ccc(N=Nc2ccccc2)c(N)n1", "fold change": "3.19 (active)"}
{"smiles": "CCCCc1sc(-c2c(C#N)c(N)nc3c2CCCC3)cc1[N+](=O)[O-]", "fold change": "-2.22 (inactive)"}
{"smiles": "COc1cc(NS(=O)(=O)c2ccc(N)cc2)nc(OC)n1", "fold change": "3.06 (active)"}
{"smiles": "O=C1NC(=S)N/C1=C\\c1ccc(Cl)cc1Cl", "fold change": "5.07 (active)"}
{"smiles": "O=C(COc1cccc2ccccc12)N1CCc2ccccc21", "fold change": "-1.51 (inactive)"}
{"smiles": "O=C(NC1CCCCCCC1)c1ccc(COc2c(F)c(F)cc(F)c2F)o1", "fold change": "-1.24 (inactive)"}
{"smiles": "O=[N+]([O-])c1cc(Cl)c2cccnc2c1O", "fold change": "2 (inactive)"}
{"smiles": "CN1CCN(Cc2cc([N+](=O)[O-])c(O)c3ncccc23)CC1", "fold change": "2.98 (active)"}
{"smiles": "CC(C)(C)c1cc(Cl)cc(Cc2cc(C(C)(C)C)c(O)c(C(C)(C)C)c2)c1O", "fold change": "-1.42 (inactive)"}
{"smiles": "CC(=O)Nc1sc2c(c1C(N)=O)CCCCC2", "fold change": "1.05 (inactive)"}
{"smiles": "Cc1nnc(SCC(=O)Nc2sc3c(c2C#N)CCC3)s1", "fold change": "-1.54 (inactive)"}
{"smiles": "O=c1[nH]cnc2nn(-c3ccccc3)nc12", "fold change": "inactive"}
{"smiles": "O=[N+]([O-])c1cccc(S(=O)(=O)N2CCCC2)c1", "fold change": "3.3 (active)"}
{"smiles": "S=C(Nc1ccccc1)N1CCOCC1", "fold change": "3.11 (active)"}
{"smiles": "COc1cc(OC)cc(C2SC(N)=C(C#N)C(N)=C2C#N)c1", "note": "(configuration not stated)", "fold change": "-1.62 (inactive)"}
{"smiles": "CC(C)(C)c1ccc(-c2nn(CN3CCC(c4ccccc4)C3)c(=S)n2-c2ccccc2)cc1", "note": "(configuration not stated)", "fold change": "-1.84 (inactive)"}
{"smiles": "Clc1ccc(-c2nc3sc(-c4ccc(Cl)cc4Cl)nc3s2)c(Cl)c1", "fold change": "-2.46 (inactive)"}
{"smiles": "COc1cc2c(cc1OC)CC1(C2)c2ccccc2CN1C", "fold change": "-1.34 (inactive)"}
{"smiles": "CCOC(=O)/C(C#N)=C/Nc1ccsn1", "fold change": "2.1 (inactive)"}
{"smiles": "O=C1Nc2ccccc2/C1=N\\N1C(=O)C2C=CC=CC2C1=O", "note": "(configuration not stated)", "fold change": "inactive"}
{"smiles": "CC(C)CC(N)C(N)=O", "note": "(configuration not stated)", "fold change": "-2.69 (inactive)"}
{"smiles": "CC1CC(C)CN(S(=O)(=O)c2ccc(Cl)cc2)C1", "note": "(configuration not stated)", "fold change": "3.13 (active)"}
{"smiles": "NC1CCCc2c1[nH]c1ccc(Br)cc21", "note": "(configuration not stated)", "fold change": "-11 (inactive)"}
{"smiles": "Cc1[nH]nc2c1C1(C(=O)Nc3ccccc31)C(C#N)=C(N)O2", "note": "(configuration not stated)", "fold change": "5.1 (active)"}
{"smiles": "N#CC1Cc2cc([N+](=O)[O-])ccc2-c2cc(Cl)cc(Cl)c21", "note": "(configuration not stated)", "fold change": "-3.59 (inactive)"}
{"smiles": "S=C(c1ccco1)N1CCOCC1", "fold change": "1.24 (inactive)"}
{"smiles": "OC(c1nc2ccccc2[nH]1)C(O)c1nc2ccccc2[nH]1", "note": "(configuration not stated)", "fold change": "3.31 (active)"}
{"smiles": "Cc1sc(NC(=O)Cn2cnc([N+](=O)[O-])n2)c(C(N)=O)c1C", "fold change": "1.35 (inactive)"}
{"smiles": "COC(=O)/C(C#N)=C\\c1ccc(C)o1", "fold change": "-2.41 (inactive)"}
{"smiles": "Brc1ccc(-c2csc(N3CCOCC3)n2)cc1", "fold change": "1.56 (inactive)"}
{"smiles": "CC1(C)C=Cc2c(c3ccccc3[nH]c2=O)O1", "fold change": "-1.4 (inactive)"}
{"smiles": "N#Cc1cnn2cc(-c3[nH]ncc3[N+](=O)[O-])cnc12", "fold change": "3.75 (active)"}
{"smiles": "CCCCn1c(COc2ccc(Cl)cc2)n[nH]c1=S", "fold change": "-1.76 (inactive)"}
{"smiles": "O=C(O)COc1ccc(Br)cc1/C=C1/NC(=O)NC1=O", "fold change": "1.24 (inactive)"}
{"smiles": "CCOC(=O)c1c(NC(=O)c2ccco2)sc(C(=O)N2CCCC2)c1C", "fold change": "-2.09 (inactive)"}
{"smiles": "O=C(O)c1[nH]c(=O)[nH]c(=O)c1[N+](=O)[O-]", "fold change": "1.2 (inactive)"}
{"smiles": "O=S(=O)(Nc1ccc2c(c1)OCO2)c1ccc(Cl)cc1", "fold change": "-1.43 (inactive)"}
{"smiles": "O=[N+]([O-])c1cc(Cl)ccc1NC1CCCCC1", "fold change": "4.77 (active)"}
{"smiles": "CN(C)CCCN1C(=O)C(O)=C(C(=O)c2cccs2)C1c1cccs1", "note": "(configuration not stated)", "fold change": "-1.86 (inactive)"}
{"smiles": "Cn1cccc1/C=C(/C#N)C(N)=O", "fold change": "1.32 (inactive)"}
{"smiles": "CCC1CN2CCc3cc(OC)c(OC)cc3[C@@H]2C[C@@H]1C[C@H]1NCCc2cc(OC)c(OC)cc21", "note": "(some centres not stated)", "fold change": "-4.98 (inactive)"}
{"smiles": "CC(=O)/C(=C1/OC(=O)c2ccccc21)c1ccc(C(C)=O)cc1", "fold change": "5.97 (active)"}
{"smiles": "O=S(=O)(c1ccccc1)N1CCN(C(c2ccccc2)c2ccccc2)CC1", "fold change": "3.51 (active)"}
{"smiles": "Nc1nc(SCC(=O)Nc2ccc(Br)cc2)sc1C(=O)Nc1nccs1", "fold change": "-1.48 (inactive)"}
{"smiles": "Clc1ccccc1/C=C/c1nnc(-c2ccccc2Cl)o1", "fold change": "-1.03 (inactive)"}
{"smiles": "c1ccc(-c2csc(N3CCN(C(c4ccccc4)c4ccccc4)CC3)n2)cc1", "fold change": "1.15 (inactive)"}
{"smiles": "COc1ccc(C2C(C#N)=C(N)NC(C(C#N)C#N)=C2C#N)cc1OC", "note": "(configuration not stated)", "fold change": "-1.8 (inactive)"}
{"smiles": "Cc1csc(NC(=O)c2ccnn2C)n1", "fold change": "1.09 (inactive)"}
{"smiles": "ON=C1C2CC3CC(C2)CC1C3", "fold change": "-1.41 (inactive)"}
{"smiles": "Nc1ccc(N2CCOCC2)c(Cl)c1", "fold change": "4.13 (active)"}
{"smiles": "Cc1ccc(-c2c(C#N)c(N)nc3c2CCCCC3)s1", "fold change": "-2.73 (inactive)"}
{"smiles": "CN(C)C(=O)CSc1nnc(N)s1", "fold change": "3.85 (active)"}
{"smiles": "N#CC1=C(N)OC2=C(C(=O)CCC2)C12C(=O)Nc1cc(Br)ccc12", "note": "(configuration not stated)", "fold change": "1.66 (inactive)"}
{"smiles": "CN1C(=O)COc2ccc(S(=O)(=O)N3CCOCC3)cc21", "fold change": "-1.01 (inactive)"}
{"smiles": "CCN(C(=O)Cc1cccs1)C1CCCCC1", "fold change": "-1.09 (inactive)"}
{"smiles": "Cc1sc2c(c1C)C(=O)NC(/C=C/c1ccc3c(c1)OCO3)N2", "note": "(configuration not stated)", "fold change": "-1.11 (inactive)"}
{"smiles": "CCCCOc1ccc(C2C(C#N)=C(N)Nc3oc(OC)nc32)cc1CCC", "note": "(configuration not stated)", "fold change": "-1.87 (inactive)"}
{"smiles": "NC(=O)c1c(NC(=O)CN2CCOCC2)sc2c1CCCC2", "fold change": "-1.32 (inactive)"}
{"smiles": "Nc1ccc(N2CCOCC2)c(Br)c1", "fold change": "-1.07 (inactive)"}
{"smiles": "NC(=S)NCCC[C@H](N)C(=O)O", "fold change": "1.05 (inactive)"}
{"smiles": "c1ccc(N=C(Nc2ccccc2)N2CCOCC2)cc1", "fold change": "1.32 (inactive)"}
{"smiles": "COc1ccc(S(=O)(=O)NC2CCCCCC2)cc1", "fold change": "3.33 (active)"}
{"smiles": "CC(C)CCCC(C)C1CCC2C3CC=C4CC(O)CCC4(C)C3CCC12C", "note": "(configuration not stated)", "fold change": "1.54 (inactive)"}
{"smiles": "CCOC(=O)/C(=C\\C1=CC=C([N+](=O)[O-])C1)NC(=O)c1cccc(C)c1", "fold change": "2 (inactive)"}
{"smiles": "COc1cc2c(cc1OC)C(C(=O)O)CC(=O)N2", "note": "(configuration not stated)", "fold change": "-1.06 (inactive)"}
{"smiles": "O=[N+]([O-])c1ccc(S(=O)(=O)Nc2nc3ccccc3s2)cc1", "fold change": "1.84 (inactive)"}
{"smiles": "N#Cc1c(C(F)(F)F)cc(-c2ccccc2)[nH]c1=S", "fold change": "-1.58 (inactive)"}
{"smiles": "O=S(=O)(Nc1cc(Cl)cc(Cl)c1)c1ccc(Cl)cc1", "fold change": "4.93 (active)"}
{"smiles": "CCOC(=O)/C(C#N)=C\\c1cccn1C", "fold change": "-3.87 (inactive)"}
{"smiles": "CS(=O)(=O)NCCNC(=O)c1nonc1N", "fold change": "-1.3 (inactive)"}
{"smiles": "O=C1NC(=S)S/C1=C\\c1ccsc1", "fold change": "-1 (inactive)"}
{"smiles": "Cc1ccc2c(c1)C(O)(CC(=O)c1ccc3c(c1)OCO3)C(=O)N2", "note": "(configuration not stated)", "fold change": "-1.44 (inactive)"}
{"smiles": "O=C1Oc2ccccc2C2Oc3c(c(=O)oc4ccccc34)C3(C(=O)Nc4ccccc43)C12", "note": "(configuration not stated)", "fold change": "-1.57 (inactive)"}
{"smiles": "O=S(=O)(Nc1ccc(F)c(Cl)c1)c1ccc(Cl)cc1", "fold change": "2.99 (active)"}
{"smiles": "OC(c1ccccc1)c1nc2ccccc2[nH]1", "note": "(configuration not stated)", "fold change": "-1.08 (inactive)"}
{"smiles": "Cc1cc(C)c(CCl)c(C)c1/C=N/O", "fold change": "1.02 (inactive)"}
{"smiles": "CCc1ccc(C2C(C#N)=C(N)OC3=C2C(=O)CCC3)s1", "note": "(configuration not stated)", "fold change": "1.35 (inactive)"}
{"smiles": "O=C(Nc1nc2c(s1)CCCC2)C1CC(=O)N(c2ccc(F)cc2)C1", "note": "(configuration not stated)", "fold change": "-2.42 (inactive)"}
{"smiles": "O=c1oc(-c2cccs2)nc2cc([N+](=O)[O-])ccc12", "fold change": "1.07 (inactive)"}
{"smiles": "CS(=O)(=O)N1CCc2ccccc21", "fold change": "1.49 (inactive)"}
{"smiles": "S=c1[nH]nc(-c2ccccc2)n1C1CCCCC1", "fold change": "1.07 (inactive)"}
{"smiles": "O=C(O)CN(CP(=O)(O)O)CP(=O)(O)O", "fold change": "-4.38 (inactive)"}
{"smiles": "CCCNS(=O)(=O)c1cc(Cl)ccc1Cl", "fold change": "-2.13 (inactive)"}
{"smiles": "O=C(NC1CCCC1)c1ccc(COc2cc(Cl)ccc2Cl)o1", "fold change": "-1.53 (inactive)"}
{"smiles": "O=[N+]([O-])c1ccc(Cl)cc1N1CCOCC1", "fold change": "1.51 (inactive)"}
{"smiles": "O=c1[nH]n2cc(-c3n[nH]c(-c4cnc5c(Br)c(=O)[nH]n5c4)c3[N+](=O)[O-])cnc2c1Br", "fold change": "3.53 (active)"}
{"smiles": "O=C(CN1CCOCC1)Nc1nccs1", "fold change": "3.2 (active)"}
{"smiles": "CC(Sc1ccccc1)C(=O)N[C@@H]1C[C@H]2CC[C@@H]1C2", "note": "(some centres not stated)", "fold change": "-1.09 (inactive)"}
{"smiles": "CS(=O)(=O)N1CCc2ccccc2C1", "fold change": "-1.26 (inactive)"}
{"smiles": "CCCCc1ccc(-c2c(C#N)c(N)nc3c2CCCCCC3)s1", "fold change": "-4.8 (inactive)"}
{"smiles": "Cn1c(=S)n(CCSc2nc3ccccc3n2C2CCCCC2)c2ccccc21", "fold change": "-2.22 (inactive)"}
